# Results: the supplement of paper PMC12350171
# Structures can show the parent of a compound that is named as a salt. Unmarked numbers belong to inactive results.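 The calls were made as follows: active = AUC significantly below DMSO controls by Student t-fit with adjusted P under 0.01; inactive = not significantly reduced.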
# System: Salmonella enterica typhimurium
# Assay: growth AUC normalised to DMSO control (fraction of control); higher = less growth inhibition, active = hit call of the paper
# Settings: 20 µM
# Outline: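 Pathogens passaged twice anaerobically were inoculated at a starting OD578 of 0.01 into pre-reduced mGAM plates with drug at 20 μM and 1% DMSO, sealed with breathable membranes. Haemophilus parainfluenzae medium was supplemented with hemin and NAD. OD578 was read hourly for 24 h, with three biological replicates. Growth-curve AUC was computed by the trapezoidal rule up to the exponential-to-stationary transition and normalised to DMSO controls on the same plate.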
row,Compound,growth AUC normalised to DMSO control
1,O=C(NCC(O)CO)c1c(I)c(C(=O)NCC(O)CO)c(I)c(N(CCO)C(=O)CO)c1I (stereo not given) [Ioversol],1.01
2,CC(CN(C)C)CN1c2ccccc2Sc2ccccc21 (stereo not given) [Trimeprazine tartrate],0.988
3,CCCCC[C@H](O)/C=C/[C@H]1[C@H](O)CC(=O)[C@@H]1CCCCCCC(=O)O [Alprostadil],0.992
4,CCCCOC(=O)c1ccc(O)cc1 [Butylparaben],1.01
5,CN1CCCN=C1/C=C/c1cccc(O)c1 [Oxantel pamoate],1.01
6,Cc1ccc(S(=O)(=O)NC(=O)NN2CC3CCCC3C2)cc1 (stereo not given) [Gliclazide],1.02
7,CC1CNc2c(cccc2S(=O)(=O)N[C@@H](CCCNC(=N)N)C(=O)N2CC[C@@H](C)C[C@@H]2C(=O)O)C1 (stereo not given in full) [Argatroban],1
8,CCCCC1C(=O)N(c2ccccc2)N(c2ccc(O)cc2)C1=O (stereo not given) [Oxyphenbutazone],0.996
9,COc1c(N2C[C@@H]3CCCN[C@@H]3C2)c(F)cc2c(=O)c(C(=O)O)cn(C3CC3)c12 [Moxifloxacin],0.00585 (active)
10,CN(Cc1ccc(C(C)(C)C)cc1)Cc1cccc2ccccc12 [Butenafine hydrochloride],0.974
11,CC(=O)OCC(=O)[C@@]12N=C(C)O[C@@H]1C[C@H]1[C@@H]3CCC4=CC(=O)C=C[C@]4(C)[C@H]3[C@@H](O)C[C@@]12C [Deflazacort],0.977
12,CN1CCN(C2=Nc3ccccc3Oc3ccc(Cl)cc32)CC1 [Loxapine succinate],1
13,CC(C)(C)NCC(O)COc1cccc2c1CCC(=O)N2 (stereo not given) [Carteolol hydrochloride],1
14,O=C(CCCCCCC(=O)Nc1ccccc1)NO [Vorinostat],0.994
15,O=C1CN(/N=C/c2ccc([N+](=O)[O-])o2)C(=O)N1 [Nitrofurantoin],0.974
16,N=C(N)NCC1COC2(CCCCC2)O1 (stereo not given) [Guanadrel sulfate],0.979
17,CC(=O)Nc1ccc(OCC(O)CNC(C)C)cc1 (stereo not given) [Practolol],1
18,C[C@H](O)C(=O)Nc1c(I)c(C(=O)NC(CO)CO)c(I)c(C(=O)NC(CO)CO)c1I [Iopamidol],1.03
19,Cc1ncc(CO)c(CO)c1O [Pyridoxine hydrochloride],0.992
20,CC1=C(CC(=O)O)c2cc(F)ccc2/C1=C\c1ccc([S+](C)[O-])cc1 (stereo not given) [Sulindac],0.976

row,Compound,growth AUC normalised to DMSO control
1,CC(C)CC(=O)N[C@H](C(=O)N[C@H](C(=O)N[C@@H](CC(C)C)[C@@H](O)CC(=O)N[C@@H](C)C(=O)N[C@@H](CC(C)C)[C@@H](O)CC(=O)O)C(C)C)C(C)C [Pepstatin A],1.01
2,CC(COc1ccccc1)N(CCCl)Cc1ccccc1 (stereo not given) [Phenoxybenzamine hydrochloride],1.01
3,CCN[C@H]1CN(CCCOC)S(=O)(=O)c2sc(S(N)(=O)=O)cc21 [Brinzolamide],0.965
4,CCCCOc1cc(C(=O)OCCN(CC)CC)ccc1N [Benoxinate hydrochloride],1
5,CNCC[C@@H](Oc1ccccc1C)c1ccccc1 [Tomoxetine hydrochloride],1.01
6,Cc1cc(=O)n(-c2ccccc2)n1C [Antipyrine],1
7,OC(Cn1cncn1)(Cn1cncn1)c1ccc(F)cc1F [Fluconazole],1.01
8,O=C1O[C@H]([C@@H](O)CO)C(O)=C1O [Ascorbic acid],1.02
9,"c1ccc(CNc2ncnc3nc[nH]c23)cc1 [Aminopurine, 6-benzyl]",1
10,CC(CCc1ccccc1)NCC(O)c1ccc(O)c(C(N)=O)c1 (stereo not given) [Labetalol hydrochloride],0.969
11,OCCN(CCO)c1nc(N2CCCCC2)c2nc(N(CCO)CCO)nc(N3CCCCC3)c2n1 [Dipyridamole],1.01
12,CCCCCCCCNC(C)C(O)c1ccc(SC(C)C)cc1 (stereo not given) [Suloctidil],1.02
13,CCCCCCC[N+](CC)(CC)CCCCc1ccc(Cl)cc1 [Clofilium tosylate],1
14,C=CC[N@@+]12CC[C@@]34c5ccccc5N5/C=C6/[C@H]7C[C@H]8[C@@]9(CC[N@@+]8(CC=C)C/C7=C/CO)c7ccccc7N(/C=C(/[C@@H](C[C@@H]31)/C(=C\CO)C2)[C@H]54)[C@@H]69 [Alcuronium chloride],0.94
15,CCc1ccc(CCOc2ccc(CC3SC(=O)NC3=O)cc2)nc1 (stereo not given) [Pioglitazone],0.967
16,CC1CC(OC(=O)c2ccccc2O)CC(C)(C)C1 (stereo not given) [Homosalate],1
17,CC(C)N1CCN(c2ccc(OCC3COC(Cn4cncn4)(c4ccc(Cl)cc4Cl)O3)cc2)CC1 (stereo not given) [Terconazole],0.962
18,O=C(Nc1ccc([N+](=O)[O-])cc1Cl)c1cc(Cl)ccc1O [Niclosamide],0.995
19,CCN1C(=O)NC(c2ccccc2)C1=O (stereo not given) [Ethotoin],0.995
20,COc1cc(Cc2cnc(N)nc2N)cc(OC)c1OC [Trimethoprim],0.197 (active)
